For orientation: AC50 means the concentration giving half of the maximal activity seen.

Outcome and AC50 data for 26 molecules are collected here from PubChem BioAssay (EPA / NIEHS).

For assay [1], the target named is Protein deacetylase HDAC6 (Homo sapiens) (UniProt Q9UBN7). Kind of assay: NVS_ENZ_hHDAC6: NovaScreen (NVS) Enzymatic Assay for human Histone Deacetylase 6 (HDAC6) (AID 2283164). The method, boiled down:
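Recombinant human HDAC6 with fluorescent substrate, 1 h; product separated from substrate by electrophoretic mobility shift. Primary screen in duplicate at 25 uM; actives retested singly in concentration-response up to 50 uM, fitted relative to DMSO.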

For assay [2], the target named is human MET Proto-Oncogene, Receptor Tyrosine Kinase (MET), MET (gene 4233) (UniProt P08581). Kind of assay: NVS_ENZ_hMet: NovaScreen (NVS) Enzymatic Assay for human MET Proto-Oncogene, Receptor Tyrosine Kinase (MET) (AID 2283180). The procedure, abridged:
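Cell-free MET kinase assay using recombinant protein and fluorescent substrate, with mobility-shift separation; read 1 h after dosing. Primary duplicate at 25 uM; actives in singleton concentration-response to 50 uM maximum. Signal loss versus DMSO.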

The target of assay [3] is human Matrix Metalloproteinase-1 (MMP1), MMP1 (gene 4312) (UniProt P03956). Kind of assay: NVS_ENZ_hMMP1: NovaScreen (NVS) Enzymatic Assay for human Matrix Metalloproteinase-1 (MMP1) (AID 2283181). The method, boiled down: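 Human MMP1 enzyme activity measured by fluorescence 1 h after dosing, cell-free, with a specific substrate. Screened in duplicate at 25 uM; hits (e.g. 30% inhibition) run in concentration-response up to 50 uM; loss of signal versus DMSO.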

Assay [4] addresses rat Monoamine Oxidase, MAO-B, Central (MAOBC), Maob (gene 25750) (UniProt P19643). Kind of assay: NVS_ENZ_rMAOBC: NovaScreen (NVS) Enzymatic Assay for rat Monoamine Oxidase, MAO-B, Central (MAOBC) (AID 2283238). The method, boiled down:
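Rat brain tissue extract served as the cell-free MAO-B source; enzyme activity was read by scintillation counting 1.17 hours after compound addition. Loss of signal versus DMSO baseline was fitted; primary single-concentration screen at 25 uM, follow-up concentration-response up to 50 uM.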

Assay [5] concerns the target human Mitogen-Activated Protein Kinase 1 (MAPK 1), MAPK1 (gene 5594) (UniProt P28482). Kind of assay: NVS_ENZ_hMAPK1: NovaScreen (NVS) Enzymatic Assay for human Mitogen-Activated Protein Kinase 1 (MAPK 1) (AID 2283175). The method, boiled down:
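Cell-free recombinant human MAPK1 enzymatic assay, fluorescence/electrophoretic mobility shift read at 1 h; loss of signal vs DMSO. Primary screen in duplicate at 25 uM; actives (e.g. ≥30% inhibition) run as concentration-response up to 50 uM.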

In assay [6] the target is human Fibroblast Growth Factor Receptor 1 (FGFR1), FGFR1 (gene 2260) (UniProt P11362). Kind of assay: NVS_ENZ_hFGFR1: NovaScreen (NVS) Enzymatic Assay for human Fibroblast Growth Factor Receptor 1 (FGFR1) (AID 2283159). The procedure, abridged: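 Cell-free recombinant kinase with fluorescent substrate, product separated by electrophoretic mobility shift; read 1 hour after dosing, loss of signal relative to DMSO. Initial screen in duplicate at 25 uM, actives followed in concentration series.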

Assay [7] concerns the target rat Corticotropin Releasing Factor Receptor (CRF), Crhr1 (gene 58959) (UniProt P35353). Kind of assay: NVS_GPCR_rCRF: NovaScreen (NVS) G Protein-Coupled Receptor Assay for rat Corticotropin Releasing Factor Receptor (CRF) (AID 2283300). The procedure, abridged: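 Rat cortical membranes used as receptor source in a radioligand competitive displacement binding assay; scintillation read 2 h after dosing. Primary screen run in duplicate at 25 uM; loss of signal versus DMSO baseline indicates binding.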

Assay [8] concerns the target human Phosphatase and Tensin Homolog (PTEN), PTEN (gene 5728) (UniProt P60484). Kind of assay: NVS_ENZ_hPTEN: NovaScreen (NVS) Enzymatic Assay for human Phosphatase and Tensin Homolog (PTEN) (AID 2283203). The method, boiled down:
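Cell-free recombinant human PTEN with fluorescent substrate; product separated by electrophoretic mobility shift and read by fluorescence 1 h after dosing. Primary screen in duplicate at 25 uM, actives followed in concentration series versus DMSO.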

The test system of assay [9] is rat Monoamine Oxidase, MAO-A, Central (MAOAC), gene 29253. Kind of assay: NVS_ENZ_rMAOAC: NovaScreen (NVS) Enzymatic Assay for rat Monoamine Oxidase, MAO-A, Central (MAOAC) (AID 2283243).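 Note: potency refers to inhibition seen as signal drop below DMSO baseline.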 The method, boiled down: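 Steps: rat brain protein extract dosed with test chemical (25 uM, duplicate, primary); incubated 1.5 h; radiolabelled product separated from substrate and counted. Signal loss versus DMSO scored as inhibition.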

Assay [10] has as its target Norway rat Vesicular Monoamine Transporter (VMAT2), neurotransmitter transporter, Slc18a2 (gene 25549) (UniProt Q01827). Kind of assay: NVS_TR_rVMAT2: NovaScreen (NVS) Transporter Assay for Norway rat Vesicular Monoamine Transporter (VMAT2), neurotransmitter transporter (AID 2283376).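 Note: actives lower the bound radioligand signal below the DMSO level.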 The method, boiled down: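 Rat forebrain tissue preparation used in a cell-free radioligand binding format; displacement read by filter-based scintillation counting 1 hour after dosing. Primary screen in duplicate at 25 uM, actives then run in concentration series; loss of signal versus DMSO baseline.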

A short description of assay [11]: Tanguay_ZF_120hpf_MUSC: Oregon State University Tanguay Lab 120 Hour Post-fertilization zebrafish Assay for Muscle Malformation (AID 2284401; active = hit-call score of the fitted dose curve at least 0.9, where 1 is the maximum; inactive = score below 0.9). The method, boiled down:
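Dechorionated Tropical 5D wild-type zebrafish embryos exposed statically from 6 to 120 hpf at 28C, one per well, in 0.64% DMSO. Muscle malformation scored present/absent by brightfield microscopy at 120 hpf, fitted against DMSO.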

The target in assay [12] is human Tyrosine Protein Kinase Receptor Tie-2 (Tie2), TEK (gene 7010) (UniProt Q02763). Kind of assay: NVS_ENZ_hTie2: NovaScreen (NVS) Enzymatic Assay for human Tyrosine Protein Kinase Receptor Tie-2 (Tie2) (AID 2283225). The method, boiled down: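 Recombinant human Tie2 kinase activity was read cell-free by fluorescence with electrophoretic mobility shift, 1 hour after dosing. The screen used 25 uM in duplicate, then concentration-response up to 50 uM. Signal loss was scored against DMSO.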

In assay [13] the target is rat Gamma-Aminobutyric Acid Type A Receptor BDZ, alpha 6 site (GABARa6), Gabra6 (gene 29708) (UniProt P30191). Kind of assay: NVS_LGIC_rGABARa6: NovaScreen (NVS) Ligand-Gated Ion Channel Assay for rat Gamma-Aminobutyric Acid Type A Receptor BDZ, alpha 6 site (GABARa6) (AID 2283339). The procedure, abridged:
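Rat cerebellar membranes; radioligand binding, filtration and scintillation counting, read 1 h after dosing. Single-concentration duplicate screen at 25 uM, then concentration-response up to 50 uM for actives; loss of signal fitted versus DMSO baseline.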

For assay [14], the system named is rat Monoamine Oxidase, MAO-A, Peripheral (MAOAP), gene 29253. Kind of assay: NVS_ENZ_rMAOAP: NovaScreen (NVS) Enzymatic Assay for rat Monoamine Oxidase, MAO-A, Peripheral (MAOAP) (AID 2283237). The method, boiled down:
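Rat liver mitochondrial membranes served as the MAO-A source, with enzyme activity measured by radiometric scintillation counting 1.17 hours after dosing. Loss of signal was fitted against DMSO; primary screen used 25 uM in duplicate, follow-up used concentration series.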

Assay [15] addresses human p21 Activated Kinase 4 (PAK4), PAK4 (gene 10298) (UniProt O96013). Kind of assay: NVS_ENZ_hPAK4: NovaScreen (NVS) Enzymatic Assay for human p21 Activated Kinase 4 (PAK4) (AID 2283189). The method, boiled down:
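Cell-free recombinant human PAK4 activity assay; fluorescent substrate and product separated by electrophoretic mobility shift, read 1 h after dosing. Initially tested in duplicate at 25 uM, relative to DMSO baseline.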

In assay [16] the target is Voltage-dependent N-type calcium channel subunit alpha-1B (Rattus norvegicus) (UniProt Q02294). Kind of assay: NVS_IC_rCaChN: NovaScreen (NVS) Ion Channel Assay for rat Calcium Channel, Type N (CaChN) (AID 2283317).
The target in assay [17] is rat Neurotensin Receptor (NTS), Ntsr1 (gene 366274) (UniProt P20789). Kind of assay: NVS_GPCR_rNTS: NovaScreen (NVS) G Protein-Coupled Receptor Assay for rat Neurotensin Receptor (NTS) (AID 2283308). The procedure, abridged: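 Rat forebrain membranes; radioligand binding with competitive displacement, read by filter-based scintillation counting 1 h after dosing. Primary screen in duplicate at 25 uM; actives (e.g., 30% inhibition) rerun in concentration-response up to 50 uM, loss-of-signal versus DMSO.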

Inconclusive results are not listed. Activity calls are given as the source filed them. Rule for the calls, unless noted: active = hit-call score of the fitted dose curve at least 0.9, where 1 is the maximum; inconclusive = response in the unintended direction; inactive = score below 0.9.

human Fibroblast Growth Factor Receptor 1 (FGFR1), FGFR1 (gene 2260), sequence (P11362 whole entry, looked up): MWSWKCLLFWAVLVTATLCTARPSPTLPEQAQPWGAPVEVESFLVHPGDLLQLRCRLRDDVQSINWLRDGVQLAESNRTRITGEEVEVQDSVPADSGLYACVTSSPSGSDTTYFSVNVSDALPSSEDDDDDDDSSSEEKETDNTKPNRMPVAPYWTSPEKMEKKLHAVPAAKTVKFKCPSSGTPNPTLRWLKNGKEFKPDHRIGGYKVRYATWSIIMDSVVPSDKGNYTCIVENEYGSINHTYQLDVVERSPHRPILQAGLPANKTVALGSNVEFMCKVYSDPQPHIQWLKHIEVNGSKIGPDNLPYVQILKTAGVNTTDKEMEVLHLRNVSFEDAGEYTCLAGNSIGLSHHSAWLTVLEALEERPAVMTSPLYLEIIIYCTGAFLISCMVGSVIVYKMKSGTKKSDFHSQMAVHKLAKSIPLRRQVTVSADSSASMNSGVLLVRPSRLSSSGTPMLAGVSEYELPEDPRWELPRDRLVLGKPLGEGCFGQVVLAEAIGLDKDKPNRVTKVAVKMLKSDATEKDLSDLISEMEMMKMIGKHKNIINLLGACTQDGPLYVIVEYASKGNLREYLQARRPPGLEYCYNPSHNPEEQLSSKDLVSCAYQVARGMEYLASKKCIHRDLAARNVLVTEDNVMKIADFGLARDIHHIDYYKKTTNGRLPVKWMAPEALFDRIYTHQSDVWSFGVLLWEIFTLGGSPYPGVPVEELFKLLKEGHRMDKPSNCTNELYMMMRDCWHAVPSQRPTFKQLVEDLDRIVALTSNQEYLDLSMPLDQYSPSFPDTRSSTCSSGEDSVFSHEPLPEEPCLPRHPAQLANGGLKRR
human Mitogen-Activated Protein Kinase 1 (MAPK 1), MAPK1 (gene 5594), sequence (P28482 whole entry, looked up): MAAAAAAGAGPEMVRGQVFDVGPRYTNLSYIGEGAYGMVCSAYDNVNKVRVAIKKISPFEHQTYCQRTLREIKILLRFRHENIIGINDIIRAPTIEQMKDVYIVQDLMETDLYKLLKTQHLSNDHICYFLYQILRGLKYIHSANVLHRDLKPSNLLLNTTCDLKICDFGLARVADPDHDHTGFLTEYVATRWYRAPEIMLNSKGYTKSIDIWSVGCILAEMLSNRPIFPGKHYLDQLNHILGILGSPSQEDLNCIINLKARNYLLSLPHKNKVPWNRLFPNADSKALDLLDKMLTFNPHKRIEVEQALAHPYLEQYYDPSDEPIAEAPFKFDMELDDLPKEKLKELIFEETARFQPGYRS
Protein deacetylase HDAC6 (Homo sapiens), sequence (Q9UBN7 whole entry, looked up): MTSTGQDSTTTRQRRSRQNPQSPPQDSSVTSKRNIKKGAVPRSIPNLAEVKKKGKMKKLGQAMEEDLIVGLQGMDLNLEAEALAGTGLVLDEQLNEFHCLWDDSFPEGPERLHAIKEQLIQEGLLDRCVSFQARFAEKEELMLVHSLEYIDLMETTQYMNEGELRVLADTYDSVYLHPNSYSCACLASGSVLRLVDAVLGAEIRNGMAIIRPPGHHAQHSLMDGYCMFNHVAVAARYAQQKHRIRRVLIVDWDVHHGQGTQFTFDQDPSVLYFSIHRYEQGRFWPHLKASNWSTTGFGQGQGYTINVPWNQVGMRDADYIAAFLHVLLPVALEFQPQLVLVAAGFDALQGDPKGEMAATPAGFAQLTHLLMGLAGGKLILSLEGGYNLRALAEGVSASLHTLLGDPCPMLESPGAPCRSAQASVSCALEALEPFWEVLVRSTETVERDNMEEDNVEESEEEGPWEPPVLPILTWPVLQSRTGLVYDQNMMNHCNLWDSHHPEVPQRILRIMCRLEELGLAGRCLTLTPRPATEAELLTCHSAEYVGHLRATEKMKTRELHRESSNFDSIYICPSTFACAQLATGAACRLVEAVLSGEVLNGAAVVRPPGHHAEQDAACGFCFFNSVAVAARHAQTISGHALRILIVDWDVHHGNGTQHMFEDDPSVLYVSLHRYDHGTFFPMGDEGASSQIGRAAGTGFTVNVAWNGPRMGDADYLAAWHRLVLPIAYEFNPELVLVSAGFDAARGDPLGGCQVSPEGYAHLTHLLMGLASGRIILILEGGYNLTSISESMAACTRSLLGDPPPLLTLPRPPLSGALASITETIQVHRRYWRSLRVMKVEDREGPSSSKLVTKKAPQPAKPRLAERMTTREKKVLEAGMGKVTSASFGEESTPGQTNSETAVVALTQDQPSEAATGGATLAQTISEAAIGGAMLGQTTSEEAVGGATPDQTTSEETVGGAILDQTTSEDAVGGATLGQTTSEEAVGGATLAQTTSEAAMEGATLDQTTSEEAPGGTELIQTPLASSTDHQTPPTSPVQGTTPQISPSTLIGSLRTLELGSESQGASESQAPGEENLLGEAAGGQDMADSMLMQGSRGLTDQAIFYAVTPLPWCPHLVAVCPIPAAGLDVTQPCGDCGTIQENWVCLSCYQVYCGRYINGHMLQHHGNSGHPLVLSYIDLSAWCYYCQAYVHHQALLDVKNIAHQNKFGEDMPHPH
human Matrix Metalloproteinase-1 (MMP1), MMP1 (gene 4312), sequence (P03956 whole entry, looked up): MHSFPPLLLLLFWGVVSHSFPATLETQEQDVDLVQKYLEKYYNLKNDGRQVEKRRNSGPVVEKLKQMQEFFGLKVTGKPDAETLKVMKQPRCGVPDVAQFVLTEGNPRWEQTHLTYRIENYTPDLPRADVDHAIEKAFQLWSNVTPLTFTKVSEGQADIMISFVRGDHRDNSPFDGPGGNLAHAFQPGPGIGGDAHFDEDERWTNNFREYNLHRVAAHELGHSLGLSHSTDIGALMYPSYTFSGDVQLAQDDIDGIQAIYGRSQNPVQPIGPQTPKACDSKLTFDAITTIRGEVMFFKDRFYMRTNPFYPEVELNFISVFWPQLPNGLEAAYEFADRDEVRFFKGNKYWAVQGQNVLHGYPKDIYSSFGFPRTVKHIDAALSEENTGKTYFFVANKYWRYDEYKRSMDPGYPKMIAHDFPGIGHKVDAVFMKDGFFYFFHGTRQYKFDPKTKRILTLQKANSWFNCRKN
human MET Proto-Oncogene, Receptor Tyrosine Kinase (MET), MET (gene 4233), sequence (P08581 whole entry, looked up): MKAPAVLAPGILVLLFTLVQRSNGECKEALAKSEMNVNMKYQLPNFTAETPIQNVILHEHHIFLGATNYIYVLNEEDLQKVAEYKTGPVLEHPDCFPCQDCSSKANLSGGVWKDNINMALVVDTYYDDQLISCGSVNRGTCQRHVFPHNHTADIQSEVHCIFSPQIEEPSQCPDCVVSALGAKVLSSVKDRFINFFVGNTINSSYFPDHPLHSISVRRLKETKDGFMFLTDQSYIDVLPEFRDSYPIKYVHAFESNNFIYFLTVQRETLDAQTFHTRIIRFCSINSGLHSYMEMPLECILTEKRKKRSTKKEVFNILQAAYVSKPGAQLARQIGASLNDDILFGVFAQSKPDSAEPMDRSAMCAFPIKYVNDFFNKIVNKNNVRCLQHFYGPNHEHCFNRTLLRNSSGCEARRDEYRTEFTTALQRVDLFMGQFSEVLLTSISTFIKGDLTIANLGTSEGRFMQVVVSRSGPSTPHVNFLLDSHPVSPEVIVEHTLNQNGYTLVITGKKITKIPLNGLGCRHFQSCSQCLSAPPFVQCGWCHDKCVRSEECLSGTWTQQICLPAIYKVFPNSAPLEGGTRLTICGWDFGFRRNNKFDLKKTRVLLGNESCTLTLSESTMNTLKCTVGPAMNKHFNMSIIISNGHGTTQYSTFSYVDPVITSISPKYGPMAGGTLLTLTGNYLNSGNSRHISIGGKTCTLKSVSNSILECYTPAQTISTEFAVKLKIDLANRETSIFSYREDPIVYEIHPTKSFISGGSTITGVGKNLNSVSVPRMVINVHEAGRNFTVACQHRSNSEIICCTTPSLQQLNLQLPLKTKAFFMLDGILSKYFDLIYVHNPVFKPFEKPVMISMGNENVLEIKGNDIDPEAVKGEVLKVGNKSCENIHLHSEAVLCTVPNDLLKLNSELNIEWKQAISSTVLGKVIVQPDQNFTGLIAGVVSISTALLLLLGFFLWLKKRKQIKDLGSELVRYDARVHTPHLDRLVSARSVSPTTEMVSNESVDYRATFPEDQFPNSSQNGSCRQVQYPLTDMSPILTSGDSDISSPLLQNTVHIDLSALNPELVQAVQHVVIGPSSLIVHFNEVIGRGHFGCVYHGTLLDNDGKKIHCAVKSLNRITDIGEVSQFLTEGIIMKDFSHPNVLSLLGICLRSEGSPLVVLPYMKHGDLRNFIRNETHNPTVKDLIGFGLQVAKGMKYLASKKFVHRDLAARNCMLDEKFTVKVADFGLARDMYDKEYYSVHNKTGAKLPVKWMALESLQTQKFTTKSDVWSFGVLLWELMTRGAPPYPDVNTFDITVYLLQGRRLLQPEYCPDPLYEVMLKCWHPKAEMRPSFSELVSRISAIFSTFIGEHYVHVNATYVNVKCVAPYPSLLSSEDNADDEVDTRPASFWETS
rat Corticotropin Releasing Factor Receptor (CRF), Crhr1 (gene 58959), sequence (P35353 whole entry, looked up): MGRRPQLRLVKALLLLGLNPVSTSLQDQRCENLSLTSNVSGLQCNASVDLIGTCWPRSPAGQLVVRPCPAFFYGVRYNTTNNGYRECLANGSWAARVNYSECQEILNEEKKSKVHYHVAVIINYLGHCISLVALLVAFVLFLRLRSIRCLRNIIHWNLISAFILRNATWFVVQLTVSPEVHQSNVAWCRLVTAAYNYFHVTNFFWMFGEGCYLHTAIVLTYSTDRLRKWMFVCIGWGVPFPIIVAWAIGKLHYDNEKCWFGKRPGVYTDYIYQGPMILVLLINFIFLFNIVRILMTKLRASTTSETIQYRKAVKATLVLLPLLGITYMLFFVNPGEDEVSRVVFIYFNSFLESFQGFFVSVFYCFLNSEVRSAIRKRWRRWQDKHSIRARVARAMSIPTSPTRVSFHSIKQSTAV
human Phosphatase and Tensin Homolog (PTEN), PTEN (gene 5728), sequence (P60484 whole entry, looked up): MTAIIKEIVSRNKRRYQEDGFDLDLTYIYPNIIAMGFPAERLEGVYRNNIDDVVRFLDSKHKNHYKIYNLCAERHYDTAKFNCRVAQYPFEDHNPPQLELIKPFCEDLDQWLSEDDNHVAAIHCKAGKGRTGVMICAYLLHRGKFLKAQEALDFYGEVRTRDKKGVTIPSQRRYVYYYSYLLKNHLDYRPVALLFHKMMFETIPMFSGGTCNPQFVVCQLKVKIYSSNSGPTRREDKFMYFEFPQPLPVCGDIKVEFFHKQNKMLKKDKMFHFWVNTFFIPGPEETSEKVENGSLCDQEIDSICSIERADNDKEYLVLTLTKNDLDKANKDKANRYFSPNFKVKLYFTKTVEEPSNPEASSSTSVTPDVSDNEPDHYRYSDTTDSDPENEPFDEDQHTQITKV

Turning to `On1ccccc1=S`, the call in assay [1] was inactive. In the case of `CCCOC(=O)c1cc(O)c(O)c(O)c1`, the outcome in [2] and in assay [4] was inactive. Also, the concentration at half-maximal activity (AC50) in assay [3] is 16.1 µM (active). As to `CCCc1cc(=O)[nH]c(=S)[nH]1`, the molecule was called inactive in [1] and in assay [5]. Turning to `Cc1cc(C)c(O)c(C)c1`, the outcome in assay [6] and in [7] was inactive.

`C1CCC(SSC2CCCCC2)CC1`: the result in assay [1], in assay [8] and in assay [7] was inactive. With `CC(N)=O`, the result in assay [1] and in assay [9] was inactive. As to `COCc1nnc(-c2ccc[n+]([O-])c2)n1-c1c(Cl)c(Cl)cc2[nH]c(=O)c(=O)[nH]c12`, in assay [6], the result was inactive. Consider `OCCC(F)(F)C(F)(F)C(F)(F)C(F)(F)C(F)(F)C(F)(F)F`, for which the call in assay [6], in [10] and in assay [11] was inactive.

`O=C(O)c1ccccc1`: the call in assay [6] and in assay [4] was inactive.

For the molecule `Clc1cc(Cl)c(Cl)cc1Cl`, the molecule was called inactive in assay [3]. On to `[O-]n1ccccc1=S.[O-]n1ccccc1=S.[Zn+2]`, for which the outcome in [6] and in assay [12] was inactive. For `CC(C)(C)CC(C)(C)c1ccc(O)c(-n2nc3ccccc3n2)c1`, the call in [6] and in assay [13] was inactive. Take `CC(CO)OC(C)CO` (configuration not stated) (tested in a mixture with another compound): the call in [1] and in assay [12] was inactive. On to `CCCCCCCC=O`, for which the molecule was called inactive in [6], in assay [5] and in assay [14].

`Nc1ccc(S(=O)(=O)c2ccc(N)cc2)cc1`: the outcome in assay [6] was inactive. Take `CC(=O)Oc1ccccc1C(=O)O`: the molecule was called inactive in assay [2] and in assay [3].

With `Nc1ccn([C@@H]2O[C@H](CO)[C@@H](O)[C@@H]2O)c(=O)n1`, the call in [5] was inactive.

For the molecule `Cc1[nH]cnc1C[C@H]1CCc2c(C)c3ccccc3n2C1=O`, the molecule was called inactive in assay [1] and in assay [15]. Further, the half-maximal activity concentration (AC50) in assay [10] was 0.755 µM (active). Consider `CC(O)CO` (configuration not stated), for which the call in assay [2] was inactive. For the molecule `c1cc(-c2ccncc2)ccn1`, the molecule was classed as inactive in assay [6]. With `Cc1ccc(S(=O)(=O)NC(=O)NN2CCCCCC2)cc1`, the AC50 in assay [3] was 6.9 µM (active). Take `CC(C)=CCC/C(C)=C/CO`: the molecule was called inactive in assay [2]. Turning to `NC(=O)NO`, in assay [1], the molecule was called inactive.

For the molecule `CCCOc1ccc(S(=O)(=O)N2CCN(CC)CC2)cc1-c1nc2c(CC)n(Cc3ccccn3)nc2c(=O)[nH]1`, the outcome in assay [5] and in assay [16] was inactive. `Cc1cn([C@H]2C[C@H](N=[N+]=[N-])[C@@H](CO)O2)c(=O)[nH]c1=O`: the outcome in assay [6], in assay [5] and in [17] was inactive. As to `CCCCc1ccc2c(n1)[C@@H](c1ccc(OC)cc1C[C@H](C)C(=O)O)[C@H](C(=O)O)[C@H]2c1ccc2c(c1)OCO2`, in assay [2], the outcome was inactive.
